# Results published in the supplement of paper PMC9694430.
# What was measured:
# Assay in all cases: thermal shift delta Tm vs DMSO control; higher = stronger stabilization (binding)
# Settings in all cases: 12.5 µM; protein concentration 2 µM
# [1] = tested on: LOC_OS01G01410-cb001
# Summary of the method: (§1)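 Purified, E. coli-expressed rice kinase domain constructs were tested by differential scanning fluorimetry in 96-well plates: 19.5 μl of 2 μM kinase in 100 mM potassium phosphate pH 7.5, 150 mM NaCl, 10% glycerol, 5 × SYPRO Orange, plus compound in DMSO. Fluorescence was read from 25°C to 95°C at 0.05°C/s. Melting temperatures came from Boltzmann fits, and the shift is the triplicate mean relative to protein with DMSO alone.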
# [2] = tested on: LOC_OS01G02750-cb003
# Summary of the method: as §1
# [3] = tested on: LOC_OS01G10900-cb004
# Summary of the method: as §1
# [4] = tested on: LOC_OS01G13800-cb001
# Summary of the method: as §1
# [5] = tested on: LOC_OS01G14860-cb001
# Summary of the method: as §1
# [6] = tested on: LOC_OS01G21960-cb002
# Summary of the method: as §1
# [7] = tested on: LOC_OS01G39600-cb002
# Summary of the method: as §1
# [8] = tested on: LOC_OS01G48390-cb002
# Summary of the method: as §1
# [9] = tested on: LOC_OS01G51400-cb002
# Summary of the method: as §1
# [10] = tested on: T1, LOC_OS01G52050-cb004
# T1 sequence (whole entry): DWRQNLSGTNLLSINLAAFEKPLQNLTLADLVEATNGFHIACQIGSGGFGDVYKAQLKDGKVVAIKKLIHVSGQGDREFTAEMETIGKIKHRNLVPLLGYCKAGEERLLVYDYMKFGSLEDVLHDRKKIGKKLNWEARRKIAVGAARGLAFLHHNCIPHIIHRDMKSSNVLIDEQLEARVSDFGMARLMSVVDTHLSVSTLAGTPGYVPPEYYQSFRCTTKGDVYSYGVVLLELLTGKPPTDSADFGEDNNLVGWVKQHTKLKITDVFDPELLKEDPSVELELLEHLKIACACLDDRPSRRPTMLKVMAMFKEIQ
# Summary of the method: as §1
# [11] = tested on: LOC_OS01G57100-cb003
# Summary of the method: as §1
# [12] = tested on: LOC_OS01G60330-cb001
# Summary of the method: as §1
# [13] = tested on: LOC_OS01G60700-cb002
# Summary of the method: as §1
# [14] = tested on: LOC_OS01G63280-cb003
# Summary of the method: as §1
# [15] = tested on: LOC_OS01G67340-cb003
# Summary of the method: as §1
# [16] = tested on: LOC_OS01G70970-cb002
# Summary of the method: as §1
# [17] = tested on: LOC_OS02G07810-cb001
# Summary of the method: as §1
# [18] = tested on: LOC_OS02G08530-cb003
# Summary of the method: as §1
# [19] = tested on: LOC_OS02G14120-cb001
# Summary of the method: as §1
# [20] = tested on: LOC_OS02G17970-cb001
# Summary of the method: as §1
Structure (SMILES),thermal shift delta Tm [1] [°C],thermal shift delta Tm [2] [°C],thermal shift delta Tm [3] [°C],thermal shift delta Tm [4] [°C],thermal shift delta Tm [5] [°C],thermal shift delta Tm [6] [°C],thermal shift delta Tm [7] [°C],thermal shift delta Tm [8] [°C],thermal shift delta Tm [9] [°C],thermal shift delta Tm [10] [°C],thermal shift delta Tm [11] [°C],thermal shift delta Tm [12] [°C],thermal shift delta Tm [13] [°C],thermal shift delta Tm [14] [°C],thermal shift delta Tm [15] [°C],thermal shift delta Tm [16] [°C],thermal shift delta Tm [17] [°C],thermal shift delta Tm [18] [°C],thermal shift delta Tm [19] [°C],thermal shift delta Tm [20] [°C]
NC(=O)c1cnc(N[C@@H]2CCCC[C@@H]2N)nc1Nc1cccc(-n2nccn2)c1,0.52,0.79,-0.04,-0.14,3.33,1.47,0.85,0.37,1.02,5.03,2.55,0.94,1.04,0.28,0.99,2.19,-0.28,4.36,2.99,1.5
C[C@H](Nc1ncnc2[nH]cnc12)c1cc2ccc(F)cc2nc1-c1ccccn1,0.51,2.1,0.26,0.16,0.16,0.92,-0.54,0.94,0.64,0.37,2.29,1.36,2.33,0.52,0.95,0.17,0.74,0.28,0.28,0.95
CCn1c(=O)c(-c2ccc(Cl)cc2Cl)cc2cnc(Nc3ccc(N4CCNCC4)c(F)c3)nc21,5.82,1.71,7.68,0.11,3.38,0.97,5.06,2.05,-0.48,5.06,2.04,0.13,1.12,5.95,6.72,2.45,0.21,0.94,7.16,1.08
Cc1c(NC(=O)c2ccc(C(C)(C)C)cc2)cccc1-c1cn(C)c(=O)c(Nc2ccc(C(=O)N3CCOCC3)cc2)n1,0.18,0.71,-1.08,0.18,-0.01,0.66,2.2,0.86,0.2,-0.23,1.59,0.51,1.36,0.36,-0.03,0.22,0.9,0.31,0,0.66
Cc1nc(N)sc1-c1ccnc(Nc2ccc(N3CCOCC3)cc2)n1,5.75,10.4,1.74,0.29,2.6,2.06,3.24,2.34,0.68,6.52,1.88,3.15,0.88,0.17,-0.01,1.58,0.79,2.22,8.9,-0.16
Cc1nc(Nc2cnn(C3CCNCC3)c2)nc2c1N(C)C(=O)c1cc3ccccc3cc1N2C,0.36,0.48,-0.09,0.39,-0.18,0.66,-1.52,0.62,0.18,0.38,0.83,1.06,0.29,0.05,1.06,0.51,0.09,1.07,1.04,-0.03
NC(=O)c1ccc2nc(-c3ccc(Oc4ccc(Cl)cc4)cc3)[nH]c2c1 [Chk2 Inhibitor II (BML-277)],0.54,1.86,2.68,-0.46,0.95,0.75,0.45,1.43,0.88,1.84,-0.91,1.95,-0.56,0.87,1.05,0.31,-0.29,0.5,0.13,1.17
COc1ccc(CNC(=O)Nc2ncc([N+](=O)[O-])s2)cc1,0.9,0.85,0.34,0.54,3.27,1.49,-4.25,0.63,-0.45,0.42,1.87,0.81,1.38,0.15,0.55,0.54,1.25,1.46,-0.24,1.43
O=C(Nc1cccc(C(F)(F)F)c1)c1cccc2cc(Oc3cc(CO)ncn3)ccc12,0.74,0.11,0.77,0.56,0.71,0.94,-0.03,0.4,0.1,0.38,1.09,0.76,1.22,2.3,0.38,0.5,0.69,0.95,0.55,1.28
O=C(Nc1cccc(Nc2ncc(Br)c(NCCc3cnc[nH]3)n2)c1)N1CCCC1,5.28,2.32,0.86,0.31,4.24,3.16,7.21,4.8,1.21,11.9,1.45,12.3,0.44,0.73,2,9.39,0.15,2.7,10.6,0.3
CCc1nc(-c2cccc(C)c2)c(-c2ccnc(NC(=O)c3ccccc3)c2)s1,0.24,0.26,0.38,-0.71,0.27,-0.03,0.93,0.28,0.2,0.24,0.93,1.03,1.53,0.61,0.22,0.22,0.98,0.24,0.43,0.22
CC1(COc2ccc3c(c2)ncn3-c2ccc3cccc(N4CCC(N)CC4)c3n2)COC1,1.38,7.03,1.43,-0.87,1.96,3.78,2.31,0.25,0.13,11.9,1.84,0.86,0.41,0.93,3.44,7.9,0.2,3.47,11.5,0.58
OC1CCC(Nc2ncc3nc(Nc4c(F)cc(F)cc4F)n([C@H]4CCOC4)c3n2)CC1 (stereo not given in full) [Tanzisertib(CC-930)],0.32,0.43,0.32,0.7,0.73,0.08,0.06,0.2,0.08,2.88,1.12,0.58,0.28,0.29,0.54,0.55,-0.22,1.25,1.58,0.06
CNS(=O)(=O)Nc1nccc(Cc2c(C)c3ccc(Oc4ncccn4)cc3oc2=O)c1F,0.15,1.63,0.11,0.82,0.18,0.68,-0.07,0.47,0.47,0.66,1.4,0.33,1.34,0.93,0.24,0.04,1.08,0.58,0.9,1.23
COc1ccccc1-c1cc(Nc2cccc(CS(N)(=O)=O)c2)ncn1,0.57,1.83,-0.11,0.56,1.07,1.02,-0.27,0.79,0.36,0.9,2.72,0.45,1.21,0.28,0.81,0.41,0.75,1.15,1.66,1.02
CCN(CC)CCNC(=O)c1c(C)[nH]c(/C=C2\C(=O)Nc3ccc(-c4csc(-c5ccccc5)n4)cc32)c1C [Amcasertib (BBI503)],3.77,0.02,5.39,-0.01,1.64,1.66,4.12,-0.28,0.02,-0.1,0.34,0.8,-0.11,0.21,0.03,0.3,-0.19,3.7,4.69,-0.15
NC(=O)Nc1cc(-c2cccc(F)c2)sc1C(=O)N[C@H]1CCCNC1,0.37,5.35,0.3,0.24,0.9,3.38,0.2,0.65,0.08,11.6,4.78,1.93,0.65,0.86,0.78,1.89,1.56,5.46,8.74,0.89
COCCNCc1ccc(-c2cc3nccc(Oc4ccc(NC(=O)C5(C(=O)Nc6ccc(F)cc6)CC5)cc4F)c3s2)nc1 [Sitravatinib (MGCD516)],4.2,7.38,4.89,-0.17,3.69,0.72,0.85,6.78,0.58,4.17,0.24,1.12,-0.27,1.87,7.72,5.29,0.47,2.12,7.48,1.18
COc1ccc(Oc2cc(NCCC(F)(F)F)c3ncc(-c4ccc(C(=O)NC5CC5)c(C)c4)n3n2)c(F)c1F,0.28,1.7,-0.65,0.15,0.68,-0.46,1.84,0.14,0.75,1.81,-1.23,1.27,-0.2,0.82,1,0.18,1.17,0.66,-0.01,1.28
C=CC(=O)Nc1ccc2ncnc(Nc3ccc(OCc4cccc(F)c4)c(Cl)c3)c2c1,4.44,7.88,3.29,2.47,2.59,3.8,3.44,3.63,0.29,6.13,5.43,8.4,1.59,0,4.19,3.43,2.95,1.07,2.45,2.87
COc1ccc(-c2cc3c(C)nc(N)nc3n([C@H]3CC[C@H](OCCO)CC3)c2=O)cn1,0.74,0.7,0.3,0.31,0.17,0.57,0.34,0.57,0.45,0.16,2.79,0.98,0.9,0.37,0.23,0.14,1.27,1.09,1.12,0.63
O=C1NC(=O)/C(=C/c2ccc(-c3ccc(F)cc3O)o2)S1,3.59,5.21,2.81,2.09,4.25,2.37,7.64,3.1,3.89,8.12,4.13,9.64,1.12,23.4,5.05,4.18,2.79,1.57,2.56,1.7
O=C(Nc1nccs1)C(c1cc(F)ccc1O)N1Cc2ccccc2C1=O (stereo not given),0.29,0.35,0.25,-0.01,0.4,0.48,-0.23,-0.1,-0.02,-0.31,0.29,1.19,0.64,-0.09,1.06,0.42,0.12,0.39,0.47,0.37
O=C(Nc1ccc(OC(F)(F)F)cc1)c1sccc1NCc1ccnc2ccccc12,1.17,2.66,0.51,0.57,0.78,0.12,1.45,1,0.94,3.68,0.93,2.48,0.05,6.18,0.22,1.27,1.03,0.68,0.49,0.48
COc1ccc(CC(=O)Nc2nc3c(s2)CCc2ccccc2-3)cc1OC,0.68,1.06,0.85,0.28,0.9,0.69,0.43,1.55,-0.32,2.89,2.6,0.9,0.11,0.2,1.18,0.74,-0.24,0.98,2.82,0.81
